The nature of assay [1]: TOX21_p53_BLA_p2_viability: Viability Assessment in the Tox21 HCT-116 p53 Agonism Beta-lactamase Assay, Phase 2 (AID 2283591).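 Note: compound exposure lasted 16 h at 37 °C; actives lower the ATP signal meaning cytotoxicity.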 The gist of the method:
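HCT116 p53-bla cells, 4000/well, dosed after 5 h plating (217-fold dilution of DMSO stocks) and incubated 16 h at 37C. Viability taken as cellular ATP by CellTiter-Glo luminescence after 30 min RT; signal loss marks cytotoxicity.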

Assay [2] has as its target Cellular tumor antigen p53 (Homo sapiens) (UniProt P04637). In words: TOX21_p53_BLA_p2_ratio: Tox21 HCT-116 p53 Agonism Beta-lactamase Assay, Ratio, Phase 2 (AID 2283592). The gist of the method: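 Human colon HCT116 cells with an inducible p53 beta-lactamase reporter are exposed to test chemicals for 16 h at 37C. Reporter induction is read as the 460/530 nm emission ratio after CCF4-AM loading, normalized to DMSO.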

Assay [3] can be described thus: TOX21_p53_BLA_p3_viability: Viability Assessment in the Tox21 HCT-116 p53 Agonism Beta-lactamase Assay, Phase 3 (AID 2283593).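 Note: cells exposed to compound for 16 h before reading.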 The gist of the method: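 HCT116 cells, 4000/well, dosed 5 h after plating by pin transfer (217-fold dilution from DMSO stock) and incubated 16 h at 37C, 5% CO2. Viability read as ATP luminescence with CellTiter-Glo after 30 min at room temperature.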

In assay [4] the target is Cellular tumor antigen p53 (Homo sapiens) (UniProt P04637). In words: TOX21_p53_BLA_p3_ratio: Tox21 HCT-116 p53 Agonism Beta-lactamase Assay, Ratio, Phase 3 (AID 2283596). An outline of the steps: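 HCT116 p53-bla cells (4000/well) given compound in DMSO (217-fold dilution) after 5 h, incubated 16 h at 37C. CCF4-AM substrate 2 h at room temperature; 460/530 nm emission ratio, gain fitted against DMSO.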

A short description of assay [5]: TOX21_p53_BLA_p4_viability: Viability Assessment in the Tox21 HCT-116 p53 Agonism Beta-lactamase Assay, Phase 4 (AID 2283597).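 Note: hits lower the luminescence signal meaning cytotoxicity.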 An outline of the steps:
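Luminescent ATP readout (CellTiter-Glo, 30 min, room temperature) in the same wells as the p53 bla ratio. HCT116 cells were treated for 16 h at 37C with DMSO-dissolved compounds.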

Assay [6] concerns the target Cellular tumor antigen p53 (Homo sapiens) (UniProt P04637). Put plainly: TOX21_p53_BLA_p5_ratio: Tox21 HCT-116 p53 Agonism Beta-lactamase Assay, Ratio, Phase 5 (AID 2283599). The gist of the method:
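HCT-116 p53-bla cells (4000/well) plated 5 h, dosed with compound (217-fold DMSO dilution) for 16 h at 37 C; CCF4-AM substrate 2 h at room temperature. Activity is the 460/530 nm emission ratio (405 nm excitation), fitted in gain-of-signal direction versus DMSO.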

The target is the same in assay [7]. In words: TOX21_p53_BLA_p4_ratio: Tox21 HCT-116 p53 Agonism Beta-lactamase Assay, Ratio, Phase 4 (AID 2283601). The gist of the method:
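HCT-116 p53 beta-lactamase reporter cells (4000/well) preincubated 5 h, then compound (217-fold dilution of DMSO stock) for 16 h at 37C. CCF4-AM substrate added 2 h at room temperature; 460/530 nm emission ratio fitted upward versus DMSO.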

The values that follow come from PubChem BioAssay (EPA / NIEHS).

Inconclusive results are not listed. Active and inactive are the calls of the source. Rule for the calls: active = hit-call score of the fitted dose curve at least 0.9, where 1 is the maximum; inconclusive = response in the unintended direction; inactive = score below 0.9.

Chain of Cellular tumor antigen p53 (Homo sapiens) (P04637 whole entry, looked up): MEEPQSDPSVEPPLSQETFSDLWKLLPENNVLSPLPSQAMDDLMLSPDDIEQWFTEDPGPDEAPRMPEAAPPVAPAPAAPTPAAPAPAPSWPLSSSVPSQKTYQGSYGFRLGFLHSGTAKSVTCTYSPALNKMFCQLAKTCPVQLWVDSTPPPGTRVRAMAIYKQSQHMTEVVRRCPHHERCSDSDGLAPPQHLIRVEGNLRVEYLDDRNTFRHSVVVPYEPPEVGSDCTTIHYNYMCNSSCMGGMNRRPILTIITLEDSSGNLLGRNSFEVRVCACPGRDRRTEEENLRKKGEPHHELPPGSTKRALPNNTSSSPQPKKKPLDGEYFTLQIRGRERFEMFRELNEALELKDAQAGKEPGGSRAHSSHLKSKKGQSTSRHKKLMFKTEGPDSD

As for `CCCN(CCC)C(=O)C(CCC(=O)OCCCN1CCN(CCOC(=O)Cc2c(C)n(C(=O)c3ccc(Cl)cc3)c3ccc(OC)cc23)CC1)NC(=O)c1ccccc1` (stereo unspecified), the result in assay [1], in assay [2], in assay [3], in assay [4], in assay [5] and in assay [6] was inactive. Also, in assay [7], the outcome was inactive.

Take `CC(=O)NCCCCCC(=O)O`: the outcome in assay [1], in assay [2], in assay [3], in assay [4], in assay [5] and in assay [6] was inactive. The result in assay [7] was inactive.

The AC50 is the midpoint of the concentration-response curve, whichever way the signal moves. Consider `C1COC(NC(C2CC2)C2CC2)=N1`, for which the call in assay [1], in assay [2], in assay [3], in assay [4], in assay [5] and in assay [6] was inactive. The AC50 in assay [7] is 39.6 µM (active).

`CNC(=O)c1ccccc1Sc1ccc2c(/C=C/c3ccccn3)n[nH]c2c1`: the outcome in assay [1], in assay [3] and in assay [5] was inactive. The AC50 in assay [2] was 0.922 µM (active); in assay [4] it was 1.02 µM (active); in assay [6], 0.894 µM (active); in assay [7], 0.738 µM (active).

Consider `COc1cccc(O)c1O`, for which the compound was called inactive in assay [1], in assay [2], in assay [3], in assay [4], in assay [5] and in assay [6]. For the same compound, in assay [7], the outcome was inactive.

For the compound `O=P(O)(O)C(O)(Cc1cccnc1)P(=O)(O)O`, the compound was classed as inactive in assay [1], in assay [2], in assay [3], in assay [4], in assay [5] and in assay [6]. Also, the outcome in assay [7] was inactive.

In the case of `O=C(O)C(=O)Nc1cccc(-c2nn[nH]n2)c1`, the compound was called inactive in assay [1], in assay [2], in assay [3], in assay [4], in assay [5] and in assay [6]. Also, the outcome in assay [7] was inactive.

Consider `Cc1ccc(O)c(C(=O)c2ccccc2)c1`, for which the call in assay [1], in assay [2], in assay [3], in assay [4], in assay [5] and in assay [6] was inactive. Moreover, the outcome in assay [7] was inactive.

Take `Cc1ccc2c(ccc3ccccc32)c1`: the compound was classed as inactive in assay [1], in assay [2], in assay [3], in assay [4], in assay [5] and in assay [6]. Moreover, the outcome in assay [7] was inactive.

Turning to `COc1cc(C(=O)N2CCOCC2)cc(OC)c1OC`, the compound was called inactive in assay [1], in assay [2], in assay [3], in assay [4], in assay [5] and in assay [6]. In assay [7], the result was inactive.

Take `C=Cc1c(C)c2cc3[nH]c(cc4nc(cc5nc(cc1[nH]2)C(C)=C5CCC(=O)O)C(CCC(=O)O)=C4C)c(C)c3C=C`: the result in assay [1], in assay [2], in assay [3], in assay [4], in assay [5] and in assay [6] was inactive. Also, the result in assay [7] was inactive.

On to `C1CCN2C[C@@H]3C[C@@H](CN4CCCC[C@@H]34)[C@H]2C1`, for which the call in assay [1], in assay [2], in assay [3], in assay [4], in assay [5] and in assay [6] was inactive. Also, the outcome in assay [7] was inactive.

In the case of `COc1ccc2cc1Oc1cc3c(cc1OC)CC[N+](C)(C)[C@H]3Cc1ccc(cc1)Oc1c(OC)c(OC)cc3c1[C@@H](C2)[N+](C)(C)CC3`, the outcome in assay [1], in assay [2], in assay [3], in assay [4], in assay [5] and in assay [6] was inactive. Moreover, the outcome in assay [7] was inactive.

Turning to `C1CC(COCC2CO2)CCC1COCC1CO1` (stereo unspecified), the compound was classed as inactive in assay [1], in assay [2], in assay [3], in assay [4], in assay [5] and in assay [6]. For the same compound, the result in assay [7] was inactive.

For `CC1(C)Oc2ccc(C#N)cc2[C@@H](N2CCCC2=O)[C@@H]1O`, the call in assay [1], in assay [2], in assay [3], in assay [4], in assay [5] and in assay [6] was inactive. The outcome in assay [7] was inactive.

For the compound `CC(CN1CC(=O)NC(=O)C1)N1CC(=O)NC(=O)C1` (stereo unspecified), the result in assay [1], in assay [3], in assay [4] and in assay [5] was inactive. Further, the values for the AC50 in assay [2], in assay [6] and in assay [7] were 8.6 µM (active), 8.51 µM (active) and 8.89 µM (active), respectively.

Take `Cc1ccsc1/C=C/C1=NCCCN1C`: the compound was classed as inactive in assay [1], in assay [2], in assay [3], in assay [4], in assay [5] and in assay [6]. Besides, in assay [7], the outcome was inactive.

For `O=C1CCC(c2ccccc2)(C2CCN(Cc3ccccc3)CC2)C(=O)N1` (stereo unspecified), the call in assay [1], in assay [2], in assay [3], in assay [4], in assay [5] and in assay [6] was inactive. In assay [7], the outcome was inactive.

Regarding `CN1C[C@H](C(=O)N[C@]2(C)O[C@@]3(O)[C@@H]4CCCN4C(=O)[C@H](Cc4ccccc4)N3C2=O)C[C@@H]2c3cccc4[nH]cc(c34)C[C@H]21`, the compound was classed as inactive in assay [1], in assay [2], in assay [3], in assay [4], in assay [5] and in assay [6]. In addition, the result in assay [7] was inactive.

Take `COc1cc(/C=C/c2ccccc2)oc(=O)c1`: the outcome in assay [1], in assay [2], in assay [3], in assay [4], in assay [5] and in assay [6] was inactive. The result in assay [7] was inactive.

Regarding `Nc1ccncc1N`, the compound was classed as inactive in assay [1], in assay [2], in assay [3], in assay [4], in assay [5] and in assay [6]. Moreover, the result in assay [7] was inactive.

Regarding `O=C(OCC1CO1)C1CCCCC1C(=O)OCC1CO1` (stereo unspecified), the outcome in assay [1], in assay [3], in assay [4], in assay [5], in assay [6] and in assay [7] was inactive. Further, in assay [2], the AC50 is 61 µM (active).

In the case of `CC(C)(C)OC(=O)c1cccc(N)c1`, the compound was called inactive in assay [1], in assay [2], in assay [3], in assay [4], in assay [5] and in assay [6]. In assay [7], the result was inactive.
